Inconclusive results are not listed. Calls of active or inactive are those of the source. The calls were made as follows: active = hit-call score of the fitted dose curve at least 0.9, where 1 is the maximum; inconclusive = response in the unintended direction; inactive = score below 0.9.
biological target: rat Neurokinin-3 Receptor (NK3), Tacr3 (gene 24808) (UniProt P16177); assay: NVS_GPCR_rNK3: NovaScreen (NVS) G Protein-Coupled Receptor Assay for rat Neurokinin-3 Receptor (NK3) (AID 2283310)
Method in brief: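 Filter-based radioligand displacement on rat cortex membrane preparations, read by scintillation 2 h post-dose. Chemicals first tested in duplicate at 25 uM; actives followed up in concentration series with a 50 uM maximum.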

rat Neurokinin-3 Receptor (NK3), Tacr3 (gene 24808), sequence (P16177 whole entry, looked up): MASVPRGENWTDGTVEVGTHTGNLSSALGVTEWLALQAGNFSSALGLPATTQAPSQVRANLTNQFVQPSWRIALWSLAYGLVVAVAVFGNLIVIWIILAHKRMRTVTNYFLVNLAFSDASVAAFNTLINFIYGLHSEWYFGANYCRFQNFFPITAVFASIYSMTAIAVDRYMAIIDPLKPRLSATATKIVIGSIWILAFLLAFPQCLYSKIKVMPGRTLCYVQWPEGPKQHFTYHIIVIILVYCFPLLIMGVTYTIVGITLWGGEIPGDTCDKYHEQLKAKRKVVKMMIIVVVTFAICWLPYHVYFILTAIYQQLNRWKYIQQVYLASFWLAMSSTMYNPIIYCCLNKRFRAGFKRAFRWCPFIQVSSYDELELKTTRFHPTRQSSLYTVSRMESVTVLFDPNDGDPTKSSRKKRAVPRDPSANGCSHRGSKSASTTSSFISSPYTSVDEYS

Row | SMILES | outcome | AC50
1 | COc1ccc(-n2nc(C(F)F)cc2-c2ccc(S(C)=O)cc2)cc1 (stereo not given) | inactive | 
2 | CNS(=O)(=O)c1cc(C(=O)N2CCC(CCN3C4CCC3CC(n3c(C)nc5ccccc53)C4)(c3cccc(F)c3)CC2)c(Cl)cc1F (stereo not given) |  | 5.41 µM (active)
3 | CN(C)c1ccc(N=NS(=O)(=O)O)cc1 | inactive | 
4 | CCOc1cccc(-n2cc(C(=O)N3CCN(c4cc(C(=O)O)c5ccccc5c4)CC3)nc2-c2ccc(C)cc2)c1 |  | 8.81 µM (active)
5 | CCOC(=O)CC(CC(=O)OCC)(OC(C)=O)C(=O)OCC | inactive | 

biological target: rat Opioid Receptor, Non-selective Sodium (Na+) Binding, Oprm1 (gene 25601) (UniProt P33535); assay: NVS_GPCR_rOpiate_NonSelectiveNa: NovaScreen (NVS) G Protein-Coupled Receptor Assay for rat Opioid Receptor, Non-selective Sodium (Na+) Binding (AID 2283311)
Method in brief: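 Filtration radioligand binding on rat forebrain membrane preparations, read 1.5 h after dosing. Single-concentration 25 µM primary screen in duplicate, followed by singleton concentration series to 50 µM max for actives; DMSO baseline.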

rat Opioid Receptor, Non-selective Sodium (Na+) Binding, Oprm1 (gene 25601), sequence (P33535 whole entry, looked up): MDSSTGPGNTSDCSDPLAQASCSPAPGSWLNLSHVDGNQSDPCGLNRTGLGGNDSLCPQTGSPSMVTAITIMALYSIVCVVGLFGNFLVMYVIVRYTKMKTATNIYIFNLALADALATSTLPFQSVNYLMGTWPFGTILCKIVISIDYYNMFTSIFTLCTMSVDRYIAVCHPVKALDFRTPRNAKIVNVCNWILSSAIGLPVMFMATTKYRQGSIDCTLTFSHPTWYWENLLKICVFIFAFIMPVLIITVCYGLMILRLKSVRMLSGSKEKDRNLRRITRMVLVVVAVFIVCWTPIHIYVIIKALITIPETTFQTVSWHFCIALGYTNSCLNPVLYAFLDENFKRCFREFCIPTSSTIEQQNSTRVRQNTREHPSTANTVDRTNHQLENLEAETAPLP

Row | SMILES | outcome | AC50
6 | CCOC(=O)c1ccc(C2CCC(NC[C@H](O)COc3ccc(O)c(NS(C)(=O)=O)c3)CC2)cc1 (stereo not given in full) | inactive | 
7 | CCCCCCCCCCCCCCCO | inactive | 
8 | COc1ccc(/C=C/S(=O)(=O)NC(=O)c2ccc(C)cc2Cl)cc1 | inactive | 
9 | COc1ccc(-n2nc(C(F)F)cc2-c2ccc(S(C)=O)cc2)cc1 (stereo not given) | inactive | 
10 | CC[C@H]1CC[C@H](NCc2cc3c(cc2OC)[C@H]2C[C@H]2C(=O)N3C)[C@H](c2ccccc2)N1 |  | 2.83 µM (active)
11 | CCn1nc(Cc2ccccc2)cc1C1CCN(C[C@H]2C[C@H](N(C)[C@@H](C(=O)O)C(C)C)C[C@@H]2c2cccc(F)c2)CC1 |  | 7.28 µM (active)
12 | CNS(=O)(=O)c1cc(C(=O)N2CCC(CCN3C4CCC3CC(n3c(C)nc5ccccc53)C4)(c3cccc(F)c3)CC2)c(Cl)cc1F (stereo not given) |  | 16.1 µM (active)
13 | COc1cccc(-c2ccc(/C=C\CN3CCCCCC3)cc2Cl)c1 |  | 15.2 µM (active)

biological target: rat Somatostatin Receptor (SST), Sstr1 (gene 25033) (UniProt P28646); assay: NVS_GPCR_rSST: NovaScreen (NVS) G Protein-Coupled Receptor Assay for rat Somatostatin Receptor (SST) (AID 2283314)
Experimental: NVS_GPCR_rSST is a biochemical, single-readout assay that uses extracted gene-proteins from Rat forebrain membranes in a tissue-based cell-free assay. Measurements were taken 1 hour after chemical dosing in a 96-well plate.NVS_GPCR_rSST is one of one assay component(s) measured or calculated from the NVS_GPCR_rSST assay. It is designed to make measurements of radioligand binding, a form of binding reporter, as detected with scintillation counting signals by Filter-based radiodetection technology.Data from the assay component NVS_GPCR_rSST was analyzed into 1 assay endpoint. This assay endpoint, NVS_GPCR_rSST, was analyzed in the positive analysis fitting direction relative to DMSO as the negative control and baseline of activity. Using a type of binding reporter, loss-of-signal activity can be used to understand changes in the binding as they relate to the gene Sstr1. Furthermore, this assay endpoint can be referred to as a primary readout, because the performed assay has only produced 1 assay endpoint. To generalize the intended target to other relatable targets, this assay endpoint is annotated to the gpcr intended target family, where the subfamily is rhodopsin-like receptor.
Binding assays used specific radioligands (tritiated, iodinated) with non-radioactive competitive displacement ligands in agonist or antagonist protocols (as indicated) and various reference compounds and inhibitors to titrate specific binding to receptors and transporters. Most enzyme assays (CYPs, kinases, phosphatases, proteases, HDACs) used recombinant protein and specific substrates (fluorescence mostly, some colorimetric and radioactive) and inhibitors, followed by a biochemical separation of substrate and product. All assays for the biochemical HTS were initially run in duplicate at a single concentration (10 uM for CYP450 assays and 25 uM for all others). Assay-chemical combinations meeting a pre-defined threshold (e.g., 30% inhibition and other criteria defined below) were then run in singleton concentration-response format with maximum concentration of 20 uM for CYPs and 50 uM for all others. Each assay was run with positive and negative controls, and concurrent controls on every plate. The follow-up (secondary) screen tested active chemical-pairs in concentration series, as well as a few additional assays not tested in the primary screen, some selected negative inactives, and several cases re-run in the concentration series for confirmatory purposes.

rat Somatostatin Receptor (SST), Sstr1 (gene 25033), sequence (P28646 whole entry, looked up): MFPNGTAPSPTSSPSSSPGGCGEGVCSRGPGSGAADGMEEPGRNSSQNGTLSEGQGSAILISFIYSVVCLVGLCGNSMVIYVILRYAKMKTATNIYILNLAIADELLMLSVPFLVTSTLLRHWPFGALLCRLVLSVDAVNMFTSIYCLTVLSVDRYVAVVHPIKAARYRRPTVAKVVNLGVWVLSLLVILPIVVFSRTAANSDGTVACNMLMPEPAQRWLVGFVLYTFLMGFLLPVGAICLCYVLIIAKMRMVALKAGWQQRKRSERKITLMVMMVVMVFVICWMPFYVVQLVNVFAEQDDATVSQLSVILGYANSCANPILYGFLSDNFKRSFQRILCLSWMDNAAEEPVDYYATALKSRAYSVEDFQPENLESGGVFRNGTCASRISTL

Row | SMILES | outcome
14 | CCc1cc(SCc2sc(-c3ccc(C(F)(F)F)cc3)nc2CN2CCN(c3ccc(OC)cc3)CC2)ccc1OCC(=O)O | inactive
15 | CNS(=O)(=O)c1cc(C(=O)N2CCC(CCN3C4CCC3CC(n3c(C)nc5ccccc53)C4)(c3cccc(F)c3)CC2)c(Cl)cc1F (stereo not given) | inactive
16 | COc1cccc(-c2ccc(/C=C\CN3CCCCCC3)cc2Cl)c1 | inactive
17 | O=C(O)CCN(C1(C(=O)NO)CCCC1)S(=O)(=O)c1ccc(Oc2ccc(F)cc2)cc1 | inactive

biological target: rat Neonicotinoid receptor (NNR), Chrna7 (gene 25302) (UniProt Q05941); assay: NVS_LGIC_rNNR_BungSens: NovaScreen (NVS) Ligand-Gated Ion Channel Assay for rat Neonicotinoid receptor (NNR) (AID 2283315)
Method in brief: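 Rat cortical membrane preparation incubated 2.5 h with tritiated or iodinated radioligand and test chemical. Bound radioactivity was filtered and counted by scintillation, and displacement was analysed against DMSO.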

rat Neonicotinoid receptor (NNR), Chrna7 (gene 25302), sequence (Q05941 whole entry, looked up): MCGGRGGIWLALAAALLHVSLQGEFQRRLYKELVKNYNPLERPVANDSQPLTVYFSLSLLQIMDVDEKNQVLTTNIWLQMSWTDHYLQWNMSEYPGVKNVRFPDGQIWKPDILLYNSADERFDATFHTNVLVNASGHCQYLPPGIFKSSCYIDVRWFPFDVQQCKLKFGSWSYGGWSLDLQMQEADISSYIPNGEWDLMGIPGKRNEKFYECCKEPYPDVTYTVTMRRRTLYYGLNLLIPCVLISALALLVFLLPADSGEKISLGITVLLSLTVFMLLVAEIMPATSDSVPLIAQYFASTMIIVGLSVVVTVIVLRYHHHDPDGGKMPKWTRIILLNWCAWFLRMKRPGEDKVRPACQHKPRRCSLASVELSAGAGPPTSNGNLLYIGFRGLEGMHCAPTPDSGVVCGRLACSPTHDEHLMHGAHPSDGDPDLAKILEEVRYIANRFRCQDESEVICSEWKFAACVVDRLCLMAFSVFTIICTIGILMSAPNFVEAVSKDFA

Row | SMILES | outcome | AC50
18 | O=C(NS(=O)(=O)/C=C/c1ccccc1)c1ccc(F)cc1Cl | inactive | 
19 | Cc1[nH]cnc1C[C@H]1CCc2c(C)c3ccccc3n2C1=O | inactive | 
20 | COc1ccc(-n2nc(C(F)F)cc2-c2ccc(S(C)=O)cc2)cc1 (stereo not given) | inactive | 
21 | CC[C@H]1CC[C@H](NCc2cc3c(cc2OC)[C@H]2C[C@H]2C(=O)N3C)[C@H](c2ccccc2)N1 | inactive | 
22 | CCn1nc(Cc2ccccc2)cc1C1CCN(C[C@H]2C[C@H](N(C)[C@@H](C(=O)O)C(C)C)C[C@@H]2c2cccc(F)c2)CC1 |  | 15.5 µM (active)
23 | CNS(=O)(=O)c1cc(C(=O)N2CCC(CCN3C4CCC3CC(n3c(C)nc5ccccc53)C4)(c3cccc(F)c3)CC2)c(Cl)cc1F (stereo not given) |  | 26.3 µM (active)
24 | COc1cccc(-c2ccc(/C=C\CN3CCCCCC3)cc2Cl)c1 | inactive | 
25 | CCOC(=O)CC(CC(=O)OCC)(OC(C)=O)C(=O)OCC | inactive | 

Reference: PubChem BioAssay (EPA / NIEHS)
